Source: the supplement of paper PMC11732987, “Enantioselective OTUD7B fragment discovery through chemoproteomics screening and high-throughput optimisation” (Communications Chemistry, 2025)

What was measured:
Assay in all cases: log2 ratio of Biotin-Ahx-Ub-VS probe labelling (fragment/DMSO); higher = less target engagement (more negative = stronger competition), active = hit call of the paper (q ≤ 0.05, log2 ratio ≤ -1)
Conditions in all cases: compound concentration: 200 uM; treatment time: 3 h
[1] = molecular target: USP9X (UniProt Q93008)
Chain of USP9X (Q93008 whole entry, the tested form may be a part): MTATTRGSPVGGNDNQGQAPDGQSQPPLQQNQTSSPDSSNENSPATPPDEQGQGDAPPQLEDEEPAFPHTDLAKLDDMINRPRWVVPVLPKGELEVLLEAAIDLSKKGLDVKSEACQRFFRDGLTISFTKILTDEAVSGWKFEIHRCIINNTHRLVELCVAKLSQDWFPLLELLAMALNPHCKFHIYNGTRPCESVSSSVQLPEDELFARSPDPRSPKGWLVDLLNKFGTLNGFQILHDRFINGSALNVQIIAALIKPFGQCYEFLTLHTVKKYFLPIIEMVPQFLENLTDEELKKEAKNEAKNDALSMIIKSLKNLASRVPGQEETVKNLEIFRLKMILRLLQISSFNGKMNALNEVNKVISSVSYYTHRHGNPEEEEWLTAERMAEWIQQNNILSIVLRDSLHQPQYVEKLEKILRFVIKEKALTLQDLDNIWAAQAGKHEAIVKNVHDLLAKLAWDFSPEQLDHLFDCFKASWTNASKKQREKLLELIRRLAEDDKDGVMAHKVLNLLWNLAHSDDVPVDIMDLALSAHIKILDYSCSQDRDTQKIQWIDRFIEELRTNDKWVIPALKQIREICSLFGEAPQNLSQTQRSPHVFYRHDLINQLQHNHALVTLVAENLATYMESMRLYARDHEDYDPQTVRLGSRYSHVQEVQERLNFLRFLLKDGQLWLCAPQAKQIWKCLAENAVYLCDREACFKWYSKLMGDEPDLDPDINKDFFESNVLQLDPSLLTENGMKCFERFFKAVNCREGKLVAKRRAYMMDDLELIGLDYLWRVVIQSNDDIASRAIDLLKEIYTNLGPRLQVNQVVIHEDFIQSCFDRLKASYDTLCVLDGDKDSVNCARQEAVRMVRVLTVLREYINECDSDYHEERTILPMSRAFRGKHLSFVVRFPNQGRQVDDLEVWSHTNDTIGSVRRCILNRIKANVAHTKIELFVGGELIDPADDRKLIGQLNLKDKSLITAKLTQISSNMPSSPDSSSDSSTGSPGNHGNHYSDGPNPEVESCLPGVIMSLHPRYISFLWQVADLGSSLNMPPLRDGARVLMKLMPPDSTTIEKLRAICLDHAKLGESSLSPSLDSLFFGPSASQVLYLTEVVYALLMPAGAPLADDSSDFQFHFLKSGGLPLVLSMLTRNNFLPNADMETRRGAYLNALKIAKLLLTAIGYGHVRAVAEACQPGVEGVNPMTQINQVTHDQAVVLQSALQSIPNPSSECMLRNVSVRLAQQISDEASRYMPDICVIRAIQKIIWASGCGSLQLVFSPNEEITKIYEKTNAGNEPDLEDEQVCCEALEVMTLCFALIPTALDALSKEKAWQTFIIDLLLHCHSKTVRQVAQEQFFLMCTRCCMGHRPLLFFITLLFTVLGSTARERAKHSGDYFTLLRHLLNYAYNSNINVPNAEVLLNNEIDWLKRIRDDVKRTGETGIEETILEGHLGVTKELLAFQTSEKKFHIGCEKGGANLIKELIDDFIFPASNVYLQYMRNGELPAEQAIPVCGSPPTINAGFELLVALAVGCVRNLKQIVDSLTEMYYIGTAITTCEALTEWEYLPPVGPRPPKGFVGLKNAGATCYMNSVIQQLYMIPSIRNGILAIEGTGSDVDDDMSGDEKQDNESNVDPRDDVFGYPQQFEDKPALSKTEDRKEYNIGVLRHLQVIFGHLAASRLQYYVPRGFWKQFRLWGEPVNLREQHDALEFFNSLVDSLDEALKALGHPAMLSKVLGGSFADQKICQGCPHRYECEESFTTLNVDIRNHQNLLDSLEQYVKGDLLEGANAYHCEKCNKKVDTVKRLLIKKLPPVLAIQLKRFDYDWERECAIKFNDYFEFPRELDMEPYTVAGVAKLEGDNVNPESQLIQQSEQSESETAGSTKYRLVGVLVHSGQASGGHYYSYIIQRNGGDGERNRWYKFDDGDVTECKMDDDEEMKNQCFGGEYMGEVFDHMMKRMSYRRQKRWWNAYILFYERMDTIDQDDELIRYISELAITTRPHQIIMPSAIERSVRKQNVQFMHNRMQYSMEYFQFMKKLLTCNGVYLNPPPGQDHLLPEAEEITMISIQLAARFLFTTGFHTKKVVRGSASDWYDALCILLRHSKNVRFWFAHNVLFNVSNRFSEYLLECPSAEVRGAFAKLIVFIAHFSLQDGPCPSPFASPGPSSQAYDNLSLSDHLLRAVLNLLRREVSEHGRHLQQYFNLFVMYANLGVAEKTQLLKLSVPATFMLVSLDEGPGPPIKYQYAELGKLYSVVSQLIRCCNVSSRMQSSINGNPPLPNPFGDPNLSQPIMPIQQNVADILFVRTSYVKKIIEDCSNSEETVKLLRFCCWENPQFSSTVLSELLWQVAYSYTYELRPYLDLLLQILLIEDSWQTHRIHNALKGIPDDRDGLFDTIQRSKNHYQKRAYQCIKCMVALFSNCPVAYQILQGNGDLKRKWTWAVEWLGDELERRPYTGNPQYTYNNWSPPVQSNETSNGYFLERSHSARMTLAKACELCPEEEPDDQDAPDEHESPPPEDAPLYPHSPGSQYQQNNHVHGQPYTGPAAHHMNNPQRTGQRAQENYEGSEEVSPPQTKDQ
Method in brief: (§1)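 HEK293T lysate (495 µg per sample, in Tris/CHAPS/IGEPAL buffer with protease inhibitors) was treated in triplicate with fragment at 200 µM or with DMSO for 3 h. It was then treated with Biotin-Ahx-Ub-VS (0.5 µM final) for 1 h. Labelled DUBs were NeutrAvidin-enriched, digested with LysC and trypsin, and run by diaPASEF LC-MS/MS. Spectronaut label-free quantities were global-median-normalised. Values are average log2 ratios fragment/DMSO by unpaired t-test, using proteins with ≥2 unique peptides.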

[2] = molecular target: UniProt O00487
Method in brief: as §1

[3] = molecular target: UniProt O00507
Chain of UniProt O00507 (O00507 whole entry): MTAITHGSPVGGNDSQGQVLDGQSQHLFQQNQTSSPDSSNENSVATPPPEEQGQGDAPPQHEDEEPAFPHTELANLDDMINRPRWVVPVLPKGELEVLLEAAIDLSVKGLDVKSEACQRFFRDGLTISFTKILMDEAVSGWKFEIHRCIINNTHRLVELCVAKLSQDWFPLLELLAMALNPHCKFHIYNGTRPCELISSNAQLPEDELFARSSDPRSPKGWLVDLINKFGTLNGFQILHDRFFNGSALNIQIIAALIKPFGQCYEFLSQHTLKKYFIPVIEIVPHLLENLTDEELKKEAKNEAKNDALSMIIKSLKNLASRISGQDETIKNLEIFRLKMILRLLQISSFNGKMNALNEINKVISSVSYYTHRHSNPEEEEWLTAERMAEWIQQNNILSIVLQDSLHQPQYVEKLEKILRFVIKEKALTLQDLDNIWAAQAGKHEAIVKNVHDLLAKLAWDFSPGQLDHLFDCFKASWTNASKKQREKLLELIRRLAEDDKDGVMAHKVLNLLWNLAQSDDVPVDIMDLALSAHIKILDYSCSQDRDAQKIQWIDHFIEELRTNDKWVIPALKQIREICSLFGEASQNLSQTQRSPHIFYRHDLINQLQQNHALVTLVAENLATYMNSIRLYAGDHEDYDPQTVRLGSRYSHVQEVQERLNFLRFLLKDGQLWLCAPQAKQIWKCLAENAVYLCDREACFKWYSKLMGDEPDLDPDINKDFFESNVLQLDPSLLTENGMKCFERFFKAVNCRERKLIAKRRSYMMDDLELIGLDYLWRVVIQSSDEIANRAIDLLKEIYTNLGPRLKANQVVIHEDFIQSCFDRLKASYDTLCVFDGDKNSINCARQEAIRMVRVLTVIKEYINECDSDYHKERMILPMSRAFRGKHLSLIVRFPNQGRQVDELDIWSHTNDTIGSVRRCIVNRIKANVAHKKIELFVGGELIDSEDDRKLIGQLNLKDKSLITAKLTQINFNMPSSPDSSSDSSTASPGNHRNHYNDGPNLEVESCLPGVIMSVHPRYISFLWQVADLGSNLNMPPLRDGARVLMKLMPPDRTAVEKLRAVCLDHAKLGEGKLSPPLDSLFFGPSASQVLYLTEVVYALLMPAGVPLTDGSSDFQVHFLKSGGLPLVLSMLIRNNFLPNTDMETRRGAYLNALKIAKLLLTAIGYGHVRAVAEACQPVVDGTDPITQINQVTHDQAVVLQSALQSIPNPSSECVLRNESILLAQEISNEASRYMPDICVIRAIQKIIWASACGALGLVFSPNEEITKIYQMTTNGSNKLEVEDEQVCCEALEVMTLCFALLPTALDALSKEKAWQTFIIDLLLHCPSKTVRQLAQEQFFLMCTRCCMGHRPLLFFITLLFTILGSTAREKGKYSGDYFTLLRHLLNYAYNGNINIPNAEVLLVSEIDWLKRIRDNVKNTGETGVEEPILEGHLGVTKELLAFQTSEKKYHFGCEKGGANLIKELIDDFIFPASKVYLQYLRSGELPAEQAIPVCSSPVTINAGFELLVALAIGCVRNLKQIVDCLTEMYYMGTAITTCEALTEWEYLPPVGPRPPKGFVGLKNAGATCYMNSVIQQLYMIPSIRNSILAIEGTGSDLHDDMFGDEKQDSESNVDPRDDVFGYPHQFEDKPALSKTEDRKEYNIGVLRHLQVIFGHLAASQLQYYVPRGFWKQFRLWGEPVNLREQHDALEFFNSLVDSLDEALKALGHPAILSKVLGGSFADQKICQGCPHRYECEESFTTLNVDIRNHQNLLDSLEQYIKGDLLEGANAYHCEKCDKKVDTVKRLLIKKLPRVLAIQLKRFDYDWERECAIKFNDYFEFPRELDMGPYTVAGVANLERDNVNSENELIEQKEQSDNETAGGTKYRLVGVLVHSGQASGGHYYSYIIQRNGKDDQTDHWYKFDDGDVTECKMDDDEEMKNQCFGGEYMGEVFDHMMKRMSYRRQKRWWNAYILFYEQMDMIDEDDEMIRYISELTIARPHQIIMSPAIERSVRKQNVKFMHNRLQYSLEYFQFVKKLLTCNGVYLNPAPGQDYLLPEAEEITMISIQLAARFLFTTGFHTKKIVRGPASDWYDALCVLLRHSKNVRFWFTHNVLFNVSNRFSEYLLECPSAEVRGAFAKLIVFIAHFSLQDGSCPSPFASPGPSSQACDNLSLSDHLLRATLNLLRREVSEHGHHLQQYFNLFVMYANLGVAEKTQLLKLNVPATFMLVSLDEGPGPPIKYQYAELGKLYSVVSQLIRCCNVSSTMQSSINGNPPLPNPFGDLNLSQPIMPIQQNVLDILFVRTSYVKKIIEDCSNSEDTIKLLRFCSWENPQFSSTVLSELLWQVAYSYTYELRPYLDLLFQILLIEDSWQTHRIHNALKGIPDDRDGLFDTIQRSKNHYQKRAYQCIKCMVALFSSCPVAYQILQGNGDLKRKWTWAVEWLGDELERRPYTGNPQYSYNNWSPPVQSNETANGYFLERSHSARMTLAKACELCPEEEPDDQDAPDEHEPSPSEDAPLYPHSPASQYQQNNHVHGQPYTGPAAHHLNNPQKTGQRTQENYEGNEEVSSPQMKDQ
Method in brief: as §1

[4] = molecular target: UniProt P51784
Method in brief: as §1

[5] = molecular target: T1, UniProt Q5T2D3
T1 sequence (whole entry): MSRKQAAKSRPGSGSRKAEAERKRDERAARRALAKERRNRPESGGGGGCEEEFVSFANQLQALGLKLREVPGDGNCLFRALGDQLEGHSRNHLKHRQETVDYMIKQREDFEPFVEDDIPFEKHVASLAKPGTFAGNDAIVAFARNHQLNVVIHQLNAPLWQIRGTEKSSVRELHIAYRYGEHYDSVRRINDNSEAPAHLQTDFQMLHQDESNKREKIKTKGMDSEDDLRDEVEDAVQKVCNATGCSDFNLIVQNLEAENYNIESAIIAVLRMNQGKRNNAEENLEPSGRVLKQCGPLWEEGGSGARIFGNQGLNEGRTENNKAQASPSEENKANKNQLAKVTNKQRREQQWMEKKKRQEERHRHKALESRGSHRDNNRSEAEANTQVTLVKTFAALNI
Method in brief: as §1

[6] = molecular target: T2, UniProt Q8TE49
T2 sequence (whole entry): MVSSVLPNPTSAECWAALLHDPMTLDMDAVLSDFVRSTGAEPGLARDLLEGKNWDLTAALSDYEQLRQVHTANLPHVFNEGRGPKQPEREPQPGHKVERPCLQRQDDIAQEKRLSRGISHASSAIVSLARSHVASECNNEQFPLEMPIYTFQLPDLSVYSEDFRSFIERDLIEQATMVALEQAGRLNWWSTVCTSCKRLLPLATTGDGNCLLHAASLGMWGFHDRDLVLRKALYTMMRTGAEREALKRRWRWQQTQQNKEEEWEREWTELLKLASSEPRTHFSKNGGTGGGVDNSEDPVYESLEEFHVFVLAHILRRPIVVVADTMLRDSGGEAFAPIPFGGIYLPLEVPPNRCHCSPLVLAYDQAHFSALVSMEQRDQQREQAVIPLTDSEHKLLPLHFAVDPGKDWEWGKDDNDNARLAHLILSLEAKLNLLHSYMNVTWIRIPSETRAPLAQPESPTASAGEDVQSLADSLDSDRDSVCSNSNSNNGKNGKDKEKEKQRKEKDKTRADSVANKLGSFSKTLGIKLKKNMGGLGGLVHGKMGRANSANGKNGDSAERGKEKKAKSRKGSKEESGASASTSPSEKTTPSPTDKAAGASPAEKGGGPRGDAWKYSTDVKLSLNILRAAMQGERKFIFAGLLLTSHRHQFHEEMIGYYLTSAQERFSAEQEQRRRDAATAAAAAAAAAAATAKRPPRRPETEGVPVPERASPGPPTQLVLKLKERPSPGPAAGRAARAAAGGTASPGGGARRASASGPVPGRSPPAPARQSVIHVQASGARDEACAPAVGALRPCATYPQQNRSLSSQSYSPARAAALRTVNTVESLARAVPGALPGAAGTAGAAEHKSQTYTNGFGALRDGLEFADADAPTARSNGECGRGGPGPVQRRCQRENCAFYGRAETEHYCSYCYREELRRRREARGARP
Method in brief: as §1

[7] = molecular target: T3, UniProt Q9P2H5
T3 sequence (whole entry): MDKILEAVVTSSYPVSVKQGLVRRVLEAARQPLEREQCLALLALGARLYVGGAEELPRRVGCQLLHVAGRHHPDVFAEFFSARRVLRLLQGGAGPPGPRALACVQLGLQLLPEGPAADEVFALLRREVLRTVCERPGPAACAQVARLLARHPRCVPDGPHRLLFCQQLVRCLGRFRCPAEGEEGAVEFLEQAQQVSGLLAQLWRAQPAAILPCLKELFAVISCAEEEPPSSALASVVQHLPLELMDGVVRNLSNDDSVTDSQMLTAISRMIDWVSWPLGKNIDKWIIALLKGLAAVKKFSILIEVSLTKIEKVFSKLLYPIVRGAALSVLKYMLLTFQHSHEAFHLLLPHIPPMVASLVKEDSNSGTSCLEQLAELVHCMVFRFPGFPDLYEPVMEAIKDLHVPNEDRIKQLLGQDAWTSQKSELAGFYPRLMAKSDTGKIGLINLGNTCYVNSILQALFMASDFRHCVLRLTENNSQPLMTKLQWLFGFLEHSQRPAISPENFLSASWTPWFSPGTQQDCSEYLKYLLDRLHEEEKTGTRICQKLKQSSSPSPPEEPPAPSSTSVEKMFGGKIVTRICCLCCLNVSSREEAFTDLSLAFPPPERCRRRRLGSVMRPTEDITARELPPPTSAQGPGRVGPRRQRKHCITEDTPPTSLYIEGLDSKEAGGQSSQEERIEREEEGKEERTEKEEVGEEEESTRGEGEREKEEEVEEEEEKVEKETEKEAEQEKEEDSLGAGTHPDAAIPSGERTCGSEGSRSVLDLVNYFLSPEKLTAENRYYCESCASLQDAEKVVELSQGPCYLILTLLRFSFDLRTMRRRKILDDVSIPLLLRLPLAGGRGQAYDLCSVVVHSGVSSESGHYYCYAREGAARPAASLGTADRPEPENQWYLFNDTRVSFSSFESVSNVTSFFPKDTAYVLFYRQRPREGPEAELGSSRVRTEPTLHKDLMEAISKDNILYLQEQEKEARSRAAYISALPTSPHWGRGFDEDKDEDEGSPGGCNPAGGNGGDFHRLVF
Method in brief: as §1

[8] = molecular target: T4, UniProt Q9UGI0
T4 sequence (whole entry): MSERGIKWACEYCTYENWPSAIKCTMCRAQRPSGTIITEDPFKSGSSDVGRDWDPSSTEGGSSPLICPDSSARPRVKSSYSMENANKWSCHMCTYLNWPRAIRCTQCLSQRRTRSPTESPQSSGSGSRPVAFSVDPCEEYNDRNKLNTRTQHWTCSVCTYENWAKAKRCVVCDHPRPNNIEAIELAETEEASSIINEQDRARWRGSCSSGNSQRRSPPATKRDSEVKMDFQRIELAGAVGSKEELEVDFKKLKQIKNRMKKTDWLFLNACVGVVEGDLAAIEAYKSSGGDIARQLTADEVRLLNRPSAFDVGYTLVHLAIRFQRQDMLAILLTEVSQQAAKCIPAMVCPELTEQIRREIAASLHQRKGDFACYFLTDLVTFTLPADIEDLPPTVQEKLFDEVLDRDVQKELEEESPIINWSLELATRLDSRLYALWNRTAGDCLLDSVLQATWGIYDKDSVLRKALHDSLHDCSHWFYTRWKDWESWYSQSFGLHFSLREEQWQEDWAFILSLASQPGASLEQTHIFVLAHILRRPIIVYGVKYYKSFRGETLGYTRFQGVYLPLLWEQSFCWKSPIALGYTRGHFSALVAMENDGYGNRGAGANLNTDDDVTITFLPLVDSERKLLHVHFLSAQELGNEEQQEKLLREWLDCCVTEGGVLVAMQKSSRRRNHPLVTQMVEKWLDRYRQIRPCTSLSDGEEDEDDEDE
Method in brief: as §1

[9] = molecular target: T5, YOD1 (UniProt Q5VVQ6)
T5 sequence (whole entry): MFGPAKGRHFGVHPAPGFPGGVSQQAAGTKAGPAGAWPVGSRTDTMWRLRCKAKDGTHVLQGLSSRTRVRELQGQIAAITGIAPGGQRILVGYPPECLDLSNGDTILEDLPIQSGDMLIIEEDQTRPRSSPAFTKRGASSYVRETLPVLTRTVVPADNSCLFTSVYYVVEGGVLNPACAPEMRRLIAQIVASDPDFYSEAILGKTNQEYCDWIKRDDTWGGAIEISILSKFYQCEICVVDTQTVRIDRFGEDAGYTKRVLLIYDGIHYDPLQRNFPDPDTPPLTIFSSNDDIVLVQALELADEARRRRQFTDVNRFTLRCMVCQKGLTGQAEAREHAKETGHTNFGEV
Method in brief: as §1

Measured: log2 ratio of Biotin-Ahx-Ub-VS probe labelling

CC(NC(=O)CCl)c1ccc2[nH]ncc2c1 (centres undefined)
active: [6] -1.1
inactive: [1] -0.429 | [2] -0.121 | [3] -0.939 | [4] -0.173 | [5] -0.26 | [7] -0.0706 | [8] -0.756 | [9] -0.629
